The molecules below were run on PIK3CD. Settings: concentration: 1 μM,replicates: in singlicate; n = 1.
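Note: KINOMEscan kinase panel screen.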

Row | SMILES | %Inh [%]
1 | OCCn1cc(-c2cnc3nnn(Cc4ccc5ncccc5c4)c3n2)cn1 | 0
2 | COc1cc2ncn(-c3cc(OCC4CCCCC4)c(C(N)=O)s3)c2cc1OC [GSK204559] | 0
3 | CCn1c(-c2nonc2N)nc2cncc(Br)c21 [SB-738004] | 34
4 | CC(=O)c1c(-c2ccncc2)[nH]c(-c2ccncc2)c1C [GW493036] | 38
5 | CCOC(=O)N1CCC(n2cnc(-c3ccc(F)cc3)c2-c2ccnc(N)n2)CC1 [SB-219952] | 16
6 | O=C(NOCC1CC1)c1cc(Br)c(F)c(F)c1Nc1ccc(I)cc1Cl | 0
7 | CCn1c(-c2nonc2N)nc2cncc(CNC3CCNCC3)c21.Cl [SB-747651] | 2
8 | Cc1nnc(-c2ccc3occ(-c4ccc(S(C)=O)cc4)c3n2)o1 (stereo not shown) | 0
9 | CCCC(=O)Nc1n[nH]c2ncccc12 [SB-601436] | 0
10 | O=C(Nc1cccc(Oc2ccc3nccn3n2)c1)Nc1cccc(C(F)(F)F)c1 | 5
11 | C[C@@H]1CCN(C(=O)N2CCCC2)C[C@@H]1N(C)c1ncnc2[nH]ccc12 | 2
12 | c1ccc(Oc2ccc(Nc3ccnc4ccc(-c5ccccn5)cc34)cc2)cc1 [GW407034] | 0
13 | O=c1[nH]cc(-c2ccc(O)cc2)c2sc(-c3ccncc3)cc12 [GSK1033723] | 39
14 | CS(=O)(=O)Nc1ccc(-c2ccnc3[nH]ccc23)cc1 [GSK993273] | 8
15 | Cc1n[nH]c2cc(Nc3ccnc(Nc4cccc(CN5CCOCC5)c4)n3)ccc12 [GW682569] | 9
16 | O=C(Nc1ccc(Oc2ccc3nc(NC(=O)C4CC4)cn3n2)c(F)c1)c1cccn(-c2ccccc2)c1=O | 0
17 | C[C@@H]1CNc2c(sc3ccc4nc(-c5ccc(O)cc5)ccc4c23)C(=O)N1 | 39
18 | C[C@@H]1CNc2c(sc3ccc4nc(-c5ccncc5)ccc4c23)C(=O)N1 | 0
19 | Cn1cc(-c2cccc3c(N)c(C(N)=O)nnc23)cn1 | 20
20 | C[C@@H](Oc1cc(-n2cnc3cc(-c4cnn(C)c4)ccc32)sc1C(N)=O)c1ccccc1Cl [GSK580432] | 32
21 | COC(=O)c1cccc(NC(=O)NC2CCN(c3ccnc(Nc4cc(OC)c(OC)c(OC)c4)n3)C2)c1 (stereo not shown) [GSK1379767] | 35
22 | CN1CCN(CCCNc2nccc(-c3c(-c4ccc(F)cc4)nn4cc(C(N)=O)ccc34)n2)CC1 [GW622475] | 0
23 | NC(=O)c1ccc(-c2cc3ncnc(SCC(=O)O)c3s2)cc1 | 0
24 | C[C@@H](Oc1cc(-n2cnc3ccc(-c4ccncc4)cc32)sc1C(N)=O)c1ccccc1Cl [GSK483724] | 87
25 | CCNCC(Cc1ccccc1)NC(=O)c1cc(Br)c(-c2ccnc3[nH]ccc23)s1.Cl.Cl (stereo not shown) [GSK1383280] | 0

Reference: paper PMC5540273 (PLoS ONE, 2017)
